Article PMC7862700, “An all-to-all approach to the identification of sequence-specific readers for epigenetic DNA modifications on cytosine”

Tests used:
Assay in all cases: DAPPL (digital affinity profiling via proximity ligation, sequencing); 10 mM Tris-HCl pH 7.5, 50 mM NaCl, 1 mM DTT, 4% glycerol, room temperature, 30 min; GST-TFs on glutathione beads, 16-mer random dsDNA library, 0.1% formaldehyde crosslink after washing; high values mean tight binding
[1] = target: T1, FEV (Homo sapiens, UniProt Q99581 1-238); details: protein: recombinant; tags: N-terminal GST; dsDNA, one strand shown
T1 sequence: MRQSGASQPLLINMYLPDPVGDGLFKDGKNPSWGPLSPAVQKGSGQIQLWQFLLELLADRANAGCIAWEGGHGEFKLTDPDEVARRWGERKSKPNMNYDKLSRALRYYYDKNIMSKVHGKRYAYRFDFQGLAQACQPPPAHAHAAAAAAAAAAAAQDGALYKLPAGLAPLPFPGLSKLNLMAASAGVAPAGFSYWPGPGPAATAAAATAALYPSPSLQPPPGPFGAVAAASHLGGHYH
Summary of the method: (§1)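 Human transcription factors were made in yeast as GST fusions, captured on glutathione beads and barcoded with DNA. With a tag-only sample included, the pool was incubated with 200 nmole of a random double-stranded 16-mer DNA library in Tris/NaCl/DTT/glycerol buffer at room temperature for 30 min, then crosslinked with 0.1% formaldehyde after washing, ligated by proximity, amplified and sequenced. For binding signal, each hexamer's read frequency for a factor is divided by its frequency for the tag-only sample.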

[2] = target: ETV5 (Homo sapiens, UniProt P41161 1-510); details: protein: recombinant; tags: N-terminal GST; dsDNA, one strand shown
Summary of the method: as §1

[3] = target: HSF1 (Homo sapiens, UniProt Q00613 1-529); details: protein: recombinant; tags: N-terminal GST; chain copies: 3; dsDNA, one strand shown
Summary of the method: as §1

[4] = target: T2, SPIC (Homo sapiens, UniProt Q8N5J4 1-248); details: protein: recombinant; tags: N-terminal GST; dsDNA, one strand shown
T2 sequence: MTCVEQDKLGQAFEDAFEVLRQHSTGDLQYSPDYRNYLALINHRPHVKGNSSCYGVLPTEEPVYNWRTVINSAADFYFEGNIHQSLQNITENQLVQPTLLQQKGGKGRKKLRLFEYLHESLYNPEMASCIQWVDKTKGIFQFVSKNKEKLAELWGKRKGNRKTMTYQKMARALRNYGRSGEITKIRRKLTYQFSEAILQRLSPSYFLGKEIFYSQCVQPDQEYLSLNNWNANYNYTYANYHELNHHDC
Summary of the method: as §1

[5] = target: ELF4 (Homo sapiens, UniProt Q99607 1-663); details: protein: recombinant; tags: N-terminal GST; dsDNA, one strand shown
Summary of the method: as §1

[6] = target: T3, ELK4 (Homo sapiens, UniProt P28324-2 1-405); details: protein: recombinant; tags: N-terminal GST; dsDNA, one strand shown
T3 sequence: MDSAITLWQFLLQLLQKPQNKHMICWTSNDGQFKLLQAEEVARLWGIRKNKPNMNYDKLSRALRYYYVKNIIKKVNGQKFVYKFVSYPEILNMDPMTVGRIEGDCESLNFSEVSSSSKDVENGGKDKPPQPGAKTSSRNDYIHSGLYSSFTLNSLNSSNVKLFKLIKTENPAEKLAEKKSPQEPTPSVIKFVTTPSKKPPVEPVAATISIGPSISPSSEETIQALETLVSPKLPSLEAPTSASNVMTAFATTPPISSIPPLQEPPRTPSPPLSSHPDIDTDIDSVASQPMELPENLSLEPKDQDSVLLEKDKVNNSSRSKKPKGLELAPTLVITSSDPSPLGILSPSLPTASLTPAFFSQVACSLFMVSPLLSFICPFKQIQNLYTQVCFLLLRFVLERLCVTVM
Summary of the method: as §1

[7] = target: T4, ETV2 (Homo sapiens, UniProt O00321 1-342); details: protein: recombinant; tags: N-terminal GST; dsDNA, one strand shown
T4 sequence: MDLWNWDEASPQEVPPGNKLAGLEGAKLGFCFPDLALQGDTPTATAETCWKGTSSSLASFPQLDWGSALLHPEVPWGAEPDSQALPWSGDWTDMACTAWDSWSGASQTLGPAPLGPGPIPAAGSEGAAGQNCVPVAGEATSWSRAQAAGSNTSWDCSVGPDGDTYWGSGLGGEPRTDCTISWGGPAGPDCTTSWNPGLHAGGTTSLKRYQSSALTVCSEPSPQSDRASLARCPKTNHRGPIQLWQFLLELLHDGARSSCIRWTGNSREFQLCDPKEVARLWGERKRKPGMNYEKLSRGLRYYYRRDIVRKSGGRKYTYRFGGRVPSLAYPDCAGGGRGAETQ
Summary of the method: as §1

[8] = target: T5, ELF3 (Homo sapiens, UniProt P78545 1-371); details: protein: recombinant; tags: N-terminal GST; dsDNA, one strand shown
T5 sequence: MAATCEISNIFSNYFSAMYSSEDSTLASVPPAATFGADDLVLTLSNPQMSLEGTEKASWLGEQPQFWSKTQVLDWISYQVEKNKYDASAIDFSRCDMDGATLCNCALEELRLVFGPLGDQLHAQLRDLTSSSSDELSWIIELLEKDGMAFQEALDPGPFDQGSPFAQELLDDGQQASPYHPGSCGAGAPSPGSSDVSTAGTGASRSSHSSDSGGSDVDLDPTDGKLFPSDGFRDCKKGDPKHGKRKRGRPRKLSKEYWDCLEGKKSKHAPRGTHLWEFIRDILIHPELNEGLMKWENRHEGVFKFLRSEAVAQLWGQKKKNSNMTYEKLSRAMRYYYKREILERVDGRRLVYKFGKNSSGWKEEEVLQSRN
Summary of the method: as §1

[9] = target: CRX (Homo sapiens, UniProt O43186 1-299); details: protein: recombinant; tags: N-terminal GST; dsDNA, one strand shown
Summary of the method: as §1

[10] = target: ETV1 (Homo sapiens, UniProt P50549 1-477); details: protein: recombinant; tags: N-terminal GST; dsDNA, one strand shown
Summary of the method: as §1

[11] = target: T6, ERF (Homo sapiens, UniProt P50548 1-548); details: protein: recombinant; tags: N-terminal GST; dsDNA, one strand shown
T6 sequence: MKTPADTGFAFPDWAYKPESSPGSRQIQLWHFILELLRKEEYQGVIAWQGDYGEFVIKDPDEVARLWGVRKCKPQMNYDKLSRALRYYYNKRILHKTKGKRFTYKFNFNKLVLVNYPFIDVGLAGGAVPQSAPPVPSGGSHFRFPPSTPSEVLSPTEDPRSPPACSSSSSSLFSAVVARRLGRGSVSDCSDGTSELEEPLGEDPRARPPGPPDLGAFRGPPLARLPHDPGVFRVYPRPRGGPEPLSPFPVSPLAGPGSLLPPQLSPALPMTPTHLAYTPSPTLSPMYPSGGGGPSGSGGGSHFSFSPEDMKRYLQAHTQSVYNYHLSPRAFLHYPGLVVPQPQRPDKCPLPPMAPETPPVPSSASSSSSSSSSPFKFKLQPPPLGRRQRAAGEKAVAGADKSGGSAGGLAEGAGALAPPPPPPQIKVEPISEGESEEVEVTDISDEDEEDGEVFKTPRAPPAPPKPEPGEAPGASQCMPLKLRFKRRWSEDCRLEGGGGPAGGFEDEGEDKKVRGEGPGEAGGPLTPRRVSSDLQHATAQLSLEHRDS
Summary of the method: as §1

[12] = target: T7, ETV3L (Homo sapiens, UniProt Q6ZN32 1-361); details: protein: recombinant; tags: N-terminal GST; dsDNA, one strand shown
T7 sequence: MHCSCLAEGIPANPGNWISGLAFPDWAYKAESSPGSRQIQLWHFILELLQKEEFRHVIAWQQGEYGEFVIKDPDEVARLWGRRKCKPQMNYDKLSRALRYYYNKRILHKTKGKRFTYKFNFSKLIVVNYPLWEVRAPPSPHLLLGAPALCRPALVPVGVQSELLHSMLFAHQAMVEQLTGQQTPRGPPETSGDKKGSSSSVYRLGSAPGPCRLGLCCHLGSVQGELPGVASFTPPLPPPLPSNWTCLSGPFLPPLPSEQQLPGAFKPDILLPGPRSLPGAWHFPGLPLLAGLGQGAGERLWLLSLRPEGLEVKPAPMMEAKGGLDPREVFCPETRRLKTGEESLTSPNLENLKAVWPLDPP
Summary of the method: as §1

[13] = target: T8, ETS2 (Homo sapiens, UniProt P15036 1-469); details: protein: recombinant; tags: N-terminal GST; dsDNA, one strand shown
T8 sequence: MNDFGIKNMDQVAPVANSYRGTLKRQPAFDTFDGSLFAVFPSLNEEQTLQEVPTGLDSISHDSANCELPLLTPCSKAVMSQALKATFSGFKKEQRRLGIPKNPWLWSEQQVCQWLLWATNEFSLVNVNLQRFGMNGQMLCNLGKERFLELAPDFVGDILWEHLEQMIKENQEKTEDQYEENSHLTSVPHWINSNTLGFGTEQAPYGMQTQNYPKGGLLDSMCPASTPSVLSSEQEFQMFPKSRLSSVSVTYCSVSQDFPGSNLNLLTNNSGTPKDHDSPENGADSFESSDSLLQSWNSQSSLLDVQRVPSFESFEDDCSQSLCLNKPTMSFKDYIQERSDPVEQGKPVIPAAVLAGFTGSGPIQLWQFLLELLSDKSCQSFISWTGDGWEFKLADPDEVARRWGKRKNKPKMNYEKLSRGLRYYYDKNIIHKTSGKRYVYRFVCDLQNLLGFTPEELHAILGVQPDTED
Summary of the method: as §1

[14] = target: T9, SPDEF (Homo sapiens, UniProt O95238 1-335); details: protein: recombinant; tags: N-terminal GST; dsDNA, one strand shown
T9 sequence: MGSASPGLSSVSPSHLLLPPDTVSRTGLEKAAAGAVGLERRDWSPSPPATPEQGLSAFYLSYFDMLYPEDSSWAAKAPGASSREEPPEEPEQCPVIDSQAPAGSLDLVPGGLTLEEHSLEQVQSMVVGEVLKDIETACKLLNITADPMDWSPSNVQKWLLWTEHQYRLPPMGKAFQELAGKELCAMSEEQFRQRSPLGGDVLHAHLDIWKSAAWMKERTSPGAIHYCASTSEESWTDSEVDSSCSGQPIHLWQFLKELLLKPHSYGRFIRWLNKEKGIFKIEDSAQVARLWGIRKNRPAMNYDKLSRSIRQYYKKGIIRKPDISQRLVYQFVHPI
Summary of the method: as §1

[15] = target: T10, ETV7 (Homo sapiens, UniProt Q9Y603 1-341); details: protein: recombinant; tags: N-terminal GST; dsDNA, one strand shown
T10 sequence: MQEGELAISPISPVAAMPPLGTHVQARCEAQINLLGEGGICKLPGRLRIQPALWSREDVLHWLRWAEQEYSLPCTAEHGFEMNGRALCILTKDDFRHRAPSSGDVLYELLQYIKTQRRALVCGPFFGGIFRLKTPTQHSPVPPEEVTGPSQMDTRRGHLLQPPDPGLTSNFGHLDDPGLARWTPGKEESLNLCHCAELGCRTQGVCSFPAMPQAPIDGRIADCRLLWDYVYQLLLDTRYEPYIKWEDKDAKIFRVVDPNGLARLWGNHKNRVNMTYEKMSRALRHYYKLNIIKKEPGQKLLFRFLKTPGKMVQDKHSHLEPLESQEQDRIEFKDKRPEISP
Summary of the method: as §1

[16] = target: T11, ELF5 (Homo sapiens, UniProt Q9UKW6-2 1-255); details: protein: recombinant; tags: N-terminal GST; dsDNA, one strand shown
T11 sequence: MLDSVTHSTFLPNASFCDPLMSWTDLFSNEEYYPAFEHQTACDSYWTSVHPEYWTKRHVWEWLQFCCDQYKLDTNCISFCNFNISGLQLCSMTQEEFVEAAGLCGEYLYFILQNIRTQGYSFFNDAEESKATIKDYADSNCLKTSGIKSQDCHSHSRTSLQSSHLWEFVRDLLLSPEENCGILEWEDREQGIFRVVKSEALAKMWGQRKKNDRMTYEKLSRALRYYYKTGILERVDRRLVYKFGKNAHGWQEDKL
Summary of the method: as §1

[17] = target: T12, ETV3 (Homo sapiens, UniProt P41162-2 1-143); details: protein: recombinant; tags: N-terminal GST; dsDNA, one strand shown
T12 sequence: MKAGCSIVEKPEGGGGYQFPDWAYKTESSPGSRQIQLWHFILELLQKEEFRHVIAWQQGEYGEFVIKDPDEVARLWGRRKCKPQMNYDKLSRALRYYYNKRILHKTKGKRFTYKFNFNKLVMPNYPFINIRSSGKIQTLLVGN
Summary of the method: as §1

[18] = target: ETV6 (Homo sapiens, UniProt P41212 1-452); details: protein: recombinant; tags: N-terminal GST; dsDNA, one strand shown
Summary of the method: as §1

Sequence of ETV1 (P50549 whole entry): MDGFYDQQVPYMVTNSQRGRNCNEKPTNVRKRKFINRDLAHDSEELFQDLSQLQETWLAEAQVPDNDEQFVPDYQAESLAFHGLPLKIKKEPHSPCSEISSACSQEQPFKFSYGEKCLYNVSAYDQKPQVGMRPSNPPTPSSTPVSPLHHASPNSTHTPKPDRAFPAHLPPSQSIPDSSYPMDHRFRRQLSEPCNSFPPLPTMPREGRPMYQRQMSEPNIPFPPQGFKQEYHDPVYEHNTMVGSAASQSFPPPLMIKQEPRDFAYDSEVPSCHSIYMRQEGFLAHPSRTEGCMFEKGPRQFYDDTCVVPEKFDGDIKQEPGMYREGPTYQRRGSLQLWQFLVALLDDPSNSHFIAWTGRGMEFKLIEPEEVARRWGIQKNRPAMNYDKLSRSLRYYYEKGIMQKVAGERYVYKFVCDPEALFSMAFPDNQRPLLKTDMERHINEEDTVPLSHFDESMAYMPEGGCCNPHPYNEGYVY
Sequence of CRX (O43186 whole entry): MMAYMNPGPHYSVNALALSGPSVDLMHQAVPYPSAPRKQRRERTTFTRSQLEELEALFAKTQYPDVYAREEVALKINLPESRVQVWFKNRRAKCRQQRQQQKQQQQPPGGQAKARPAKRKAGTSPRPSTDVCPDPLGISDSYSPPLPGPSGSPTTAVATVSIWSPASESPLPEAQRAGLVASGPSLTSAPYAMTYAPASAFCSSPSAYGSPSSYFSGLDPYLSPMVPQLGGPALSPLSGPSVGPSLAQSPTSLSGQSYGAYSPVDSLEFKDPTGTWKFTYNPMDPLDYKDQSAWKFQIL
Sequence of ETV5 (P41161 whole entry): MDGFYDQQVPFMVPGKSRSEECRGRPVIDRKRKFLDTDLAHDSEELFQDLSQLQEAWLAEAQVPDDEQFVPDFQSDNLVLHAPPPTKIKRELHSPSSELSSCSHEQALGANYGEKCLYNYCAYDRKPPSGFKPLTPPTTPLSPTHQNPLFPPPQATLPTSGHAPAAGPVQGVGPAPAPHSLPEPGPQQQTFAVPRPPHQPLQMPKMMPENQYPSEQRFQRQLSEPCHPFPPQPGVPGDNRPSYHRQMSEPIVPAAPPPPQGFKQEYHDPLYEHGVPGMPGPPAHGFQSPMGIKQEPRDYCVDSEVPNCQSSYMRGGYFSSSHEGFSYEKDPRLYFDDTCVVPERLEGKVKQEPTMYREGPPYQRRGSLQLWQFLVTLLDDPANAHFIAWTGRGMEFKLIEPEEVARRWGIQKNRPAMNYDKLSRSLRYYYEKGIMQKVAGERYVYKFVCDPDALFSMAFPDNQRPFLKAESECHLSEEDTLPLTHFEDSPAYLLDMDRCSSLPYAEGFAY
Sequence of ELF4 (Q99607 whole entry): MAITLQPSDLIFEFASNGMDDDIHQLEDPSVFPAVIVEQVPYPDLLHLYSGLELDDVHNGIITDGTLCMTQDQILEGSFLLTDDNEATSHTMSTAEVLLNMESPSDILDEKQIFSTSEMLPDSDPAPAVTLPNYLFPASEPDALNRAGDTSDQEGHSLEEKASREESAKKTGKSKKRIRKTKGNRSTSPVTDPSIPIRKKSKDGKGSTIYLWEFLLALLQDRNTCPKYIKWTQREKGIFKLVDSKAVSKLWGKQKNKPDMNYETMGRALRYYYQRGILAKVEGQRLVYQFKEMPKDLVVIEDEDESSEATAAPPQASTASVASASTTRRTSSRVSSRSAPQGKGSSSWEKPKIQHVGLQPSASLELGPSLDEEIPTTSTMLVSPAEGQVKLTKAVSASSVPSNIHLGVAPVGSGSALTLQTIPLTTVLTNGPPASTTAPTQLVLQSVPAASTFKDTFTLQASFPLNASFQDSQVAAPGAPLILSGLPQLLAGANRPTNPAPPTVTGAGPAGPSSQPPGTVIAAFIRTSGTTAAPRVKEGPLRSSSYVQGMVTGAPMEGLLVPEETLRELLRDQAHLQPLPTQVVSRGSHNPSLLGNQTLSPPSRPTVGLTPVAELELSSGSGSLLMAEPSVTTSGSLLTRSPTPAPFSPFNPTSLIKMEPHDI
Sequence of HSF1 (Q00613 whole entry): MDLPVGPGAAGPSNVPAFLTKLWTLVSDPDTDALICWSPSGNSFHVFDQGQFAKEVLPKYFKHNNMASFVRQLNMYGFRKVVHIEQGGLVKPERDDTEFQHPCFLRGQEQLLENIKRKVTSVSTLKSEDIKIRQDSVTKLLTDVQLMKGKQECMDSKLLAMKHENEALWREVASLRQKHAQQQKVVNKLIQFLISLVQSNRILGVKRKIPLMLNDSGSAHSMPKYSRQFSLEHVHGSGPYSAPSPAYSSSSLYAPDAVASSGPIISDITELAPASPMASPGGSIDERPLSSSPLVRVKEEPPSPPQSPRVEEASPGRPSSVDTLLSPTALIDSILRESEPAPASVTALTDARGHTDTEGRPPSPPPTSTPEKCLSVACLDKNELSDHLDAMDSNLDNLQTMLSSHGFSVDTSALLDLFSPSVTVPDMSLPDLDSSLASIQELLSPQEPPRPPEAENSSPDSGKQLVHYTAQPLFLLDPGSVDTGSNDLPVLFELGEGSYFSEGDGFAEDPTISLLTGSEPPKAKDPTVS
Sequence of ETV6 (P41212 whole entry): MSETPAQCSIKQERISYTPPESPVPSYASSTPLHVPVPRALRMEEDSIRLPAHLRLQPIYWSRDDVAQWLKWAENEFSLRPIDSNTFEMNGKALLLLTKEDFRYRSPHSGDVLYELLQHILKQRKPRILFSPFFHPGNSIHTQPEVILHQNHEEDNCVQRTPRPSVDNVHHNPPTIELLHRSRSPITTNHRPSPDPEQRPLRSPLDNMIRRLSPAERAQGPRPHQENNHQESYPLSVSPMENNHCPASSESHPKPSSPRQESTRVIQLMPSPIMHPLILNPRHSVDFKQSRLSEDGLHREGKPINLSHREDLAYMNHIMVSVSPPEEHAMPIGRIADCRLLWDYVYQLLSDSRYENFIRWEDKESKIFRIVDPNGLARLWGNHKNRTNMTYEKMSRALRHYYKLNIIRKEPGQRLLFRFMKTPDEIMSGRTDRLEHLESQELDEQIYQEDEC

Sequence	binding signal [1]	binding signal [2]	binding signal [3]	binding signal [4]	binding signal [5]	binding signal [6]	binding signal [7]	binding signal [8]	binding signal [9]	binding signal [10]	binding signal [11]	binding signal [12]	binding signal [13]	binding signal [14]	binding signal [15]	binding signal [16]	binding signal [17]	binding signal [18]
AACCCT	1.29 fold enrichment (6-mer frequency, TF over GST control)	1.31 fold enrichment (6-mer frequency, TF over GST control)	1.24 fold enrichment (6-mer frequency, TF over GST control)	1.18 fold enrichment (6-mer frequency, TF over GST control)	1.34 fold enrichment (6-mer frequency, TF over GST control)	1.24 fold enrichment (6-mer frequency, TF over GST control)	1.2 fold enrichment (6-mer frequency, TF over GST control)	1.33 fold enrichment (6-mer frequency, TF over GST control)	1.39 fold enrichment (6-mer frequency, TF over GST control)	1.38 fold enrichment (6-mer frequency, TF over GST control)	1.17 fold enrichment (6-mer frequency, TF over GST control)	1.24 fold enrichment (6-mer frequency, TF over GST control)	1.26 fold enrichment (6-mer frequency, TF over GST control)	1.17 fold enrichment (6-mer frequency, TF over GST control)	1.24 fold enrichment (6-mer frequency, TF over GST control)	1.28 fold enrichment (6-mer frequency, TF over GST control)	1.27 fold enrichment (6-mer frequency, TF over GST control)	1.33 fold enrichment (6-mer frequency, TF over GST control)
AAGTAA	1.24 fold enrichment (6-mer frequency, TF over GST control)	1.32 fold enrichment (6-mer frequency, TF over GST control)	1.24 fold enrichment (6-mer frequency, TF over GST control)	1.35 fold enrichment (6-mer frequency, TF over GST control)	1.27 fold enrichment (6-mer frequency, TF over GST control)	1.19 fold enrichment (6-mer frequency, TF over GST control)	1.38 fold enrichment (6-mer frequency, TF over GST control)	1.42 fold enrichment (6-mer frequency, TF over GST control)	1.39 fold enrichment (6-mer frequency, TF over GST control)	1.31 fold enrichment (6-mer frequency, TF over GST control)	1.27 fold enrichment (6-mer frequency, TF over GST control)	1.31 fold enrichment (6-mer frequency, TF over GST control)	1.27 fold enrichment (6-mer frequency, TF over GST control)	1.23 fold enrichment (6-mer frequency, TF over GST control)	1.27 fold enrichment (6-mer frequency, TF over GST control)	1.42 fold enrichment (6-mer frequency, TF over GST control)	1.28 fold enrichment (6-mer frequency, TF over GST control)	1.45 fold enrichment (6-mer frequency, TF over GST control)
